B1: ENSMUSG00000028439.39|Fam219a|34:40 (ssRNA)
RNA: GGGAGUUCUACAGUCCGACGAUCGCUUCGAUAUCCGCAUGCUACAUUGCUUCCUCCUAUGGUAGGACGUGUACCUCACACACAUCAAGGAGCCGGAGAAACCAAAACCGGGUCUGUCUCCAGCCCCGGGGCUGAGGAGGGGUGGGCACUGUUUGUUCGGUUACUUGGGGGGAACCACACCCAAGCACCCUGCCACCUCUCCUAUAGCUGCAGUCAGGGGGGCAGCACUGAAGGCCAGGAGGCCAAAUGUAAGCGUUGGGUGAAGGGAUCACAGGGCCGGAAGGUUGGCCCCAGCCAGUGAAGCCUCUUGCGGUCGCACUAGUGUGGAAUUCUCGGGUGUCAAGG
B2: ENSMUSG00000043670.69|Diras1|133:138 (ssRNA)
RNA: GGGAGUUCUACAGUCCGACGAUCGCUUCGAUAUCCGCAUGCUACCAUUCUAUCUGCACCCCACAACCACACACUGGAGGUUUGAUCCCUGUGGAUCUGAAAACAGGGACCUGGCUAAGGAACUGCUCAUCCCAGUCAGGCCCAGAGAGGUUACCUUGCCUCUCCAUCUCUGUCCCACACACCCCAGCCAUGCCCACUGUCCCUGUCCCUCACAUUCUAUCACUGUGACCUCUGGGGAGUGCCCAUUGACCUCAUCUUCCUUCACUAAUAUCUUAUUUCUUUCACCUGAUCCUGUCCUUUCCCCCUCUUGCGGUCGCACUAGUGUGGAAUUCUCGGGUGUCAAGG
B3: ENSMUSG00000028439.112|Fam219a (ssRNA)
RNA: GGGAGUUCUACAGUCCGACGAUCGCUUCGAUAUCCGCAUGCUACAAAGGGAUACUGUCUCUCCAUUAGAUAACUCCUUCCACUGUCUCCCUCCCCCGCUUUCUUACUUUCUGAGGGUUGGGAAGGUAAGAUGGGCCUUAGAGAGAAGCCAGGUUUGGGGAUGGUAUGACCUGUUCUCACCGGUCUCUAACCAGUGCAUCUGUCUCUCUGCCUCAUCCCCACACCGCCCUGCCACCCCCAGUCUUCUGUCUAUUGGUUCCAGGCUGGAAGCAAGAGAUAAGGCUGGCCUCCUGUGCCCCAUUGCCUCUUGCGGUCGCACUAGUGUGGAAUUCUCGGGUGUCAAGG
B4: ENSMUSG00000032194.3|Kank2 (ssRNA)
RNA: GGGAGUUCUACAGUCCGACGAUCGCUUCGAUAUCCGCAUGCUAUCAGACUACGAGAGUCCGGCUUCGUCUUCAGCCGAGGAGUGAAUACAGGGAGGAGCCAGUGAGUCCCCCAGGACCCACCAGCCACAAGCCACGCAUCAAACCGUCCCUCCUCCAUCCCUCUGUCCCAUUCUGCCUCGGCAUUCCUCAGCCCCUGAACUUCCCUGAGGGAGCCCUGACAUCUACCAGGCUCAAGCUCCUGGAAGCCUUUCCCAGCACCCUGGGUUCAAAGCCAGAAAGCCAAGCUACAUUCUCCUCCCAGUCUCUUGCGGUCGCACUAGUGUGGAAUUCUCGGGUGUCAAGG
B5: ENSMUSG00000031028.174|Tub|17:22 (ssRNA)
RNA: GGGAGUUCUACAGUCCGACGAUCGCUUCGAUAUCCGCAUGCUAAGAGGUAGCGGACCUCACACACGUUCACCAACAGCAAUGCUGAUCCCUGAGUAUAGGGCACAUGUCUCUUGGUUACCUCACUGGUUAAUGGCAGAGUUGAGAACCUCAAAUUCUUUUGUUCCUACUGUUGCCCAGAAACUAGACUCUCUGACCUGCUAGGGUCUAUUCUGCAUGUCCUUUCUCUUCCCAGUUCCAGAGAUGAAACCCCUCCGAGUUAAUGUAUAAGGUUGGAAACCUUUCAGUAGGGAAUCAGGCAGUUCCUCUUGCGGUCGCACUAGUGUGGAAUUCUCGGGUGUCAAGG
B6: ENSMUSG00000029028.255|Lrrc47 (ssRNA)
RNA: GGGAGUUCUACAGUCCGACGAUCGCUUCGAUAUCCGCAUGCUAGCUCACAGGUCCCUUUGAGUGGCUGUGGCAAGUACUCACCUACUAAGUGUUUAGGGUGGAGCUAUCCUGUGCUCACCCUGUCUCCCCCCAGUUCCUGCUGUUCCCUCCAGCCCAGCCCAGCCCAGGUGUGAGAUUCAUUGAGAUUUUUGAAACUGUUUUUACAGAUUCAAGCAGAACGCCUCUUUGUUCUAAUAAAAACCCUUGGUAACGACAUCUCUGCAUCAGCAGCCUUAGCACAUGCGUCUCCCAGGACAGUGUUGCUCUUGCGGUCGCACUAGUGUGGAAUUCUCGGGUGUCAAGG
B7: ENSMUSG00000029636.271|Wasf3|45:50 (ssRNA)
RNA: GGGAGUUCUACAGUCCGACGAUCGCUUCGAUAUCCGCAUGCUAAGUGAAAGCCCAUGUGCAAGCCCCUCCCUACGCCCUGCUUUGGCCACACACUGAGUGCUCUGUGCUGCGCCAUGGCCAUCCUGGAGCCUGCGCACACGUGGCCGCUGCUGUGACUCGCUGUCCUUGGUAAUUGGUGAGAGGCUUUUUCUUUCUUUCUCAGUUCUGCUUUUCCACACUGAGACCCACCAUGUUGACAUCAUCCUCGCGACGUUGACAUUUGAGCCUUUUGUUCUGUCUCCCAUGUGCCCUGUAGAACCCAGCUCUUGCGGUCGCACUAGUGUGGAAUUCUCGGGUGUCAAGG
B8: ENSMUSG00000022095.270|Fam160b2|25:45;92:96;228:233 (ssRNA)
RNA: GGGAGUUCUACAGUCCGACGAUCGCUUCGAUAUCCGCAUGCUAAGAGCGAGCUAUGAAUGAAUGUGACACACACACACACACACACACAGAGAGAGAGAGAGAGAGAGAGAGCUGUGAGUACACAUGGGUGCUGCACACGGACAGGAGCAGAUCUUGGUGGAGUGGGUCUACACUUGAGAUUUGUACUCGUUUGAGAGGCUGGGCAAUACUCAAUGCACUUUGGCAUUUGCAUGGUGUCUUCACAACAGCACAGCAAUAAACAUUGUGAUACACACGACAUGCUGACUCUCCCCAGUCUGCUUCUCUUGCGGUCGCACUAGUGUGGAAUUCUCGGGUGUCAAGG
B9: ENSMUSG00000022095.268|Fam160b2|37:57;104:108;240:245 (ssRNA)
RNA: GGGAGUUCUACAGUCCGACGAUCGCUUCGAUAUCCGCAUGCUAAGAGAGAGAGAGAGAGCGAGCUAUGAAUGAAUGUGACACACACACACACACACACACAGAGAGAGAGAGAGAGAGAGAGAGCUGUGAGUACACAUGGGUGCUGCACACGGACAGGAGCAGAUCUUGGUGGAGUGGGUCUACACUUGAGAUUUGUACUCGUUUGAGAGGCUGGGCAAUACUCAAUGCACUUUGGCAUUUGCAUGGUGUCUUCACAACAGCACAGCAAUAAACAUUGUGAUACACACGACAUGCUGACUCUCCUCUUGCGGUCGCACUAGUGUGGAAUUCUCGGGUGUCAAGG

The full ranking holds about 9,900 sequences; the median of “r (bound/input frequency ratio)” is about 0.7, and the highest 2% start at about 6.5. The entries come from a sample that favours the highest values as a whole.

TDP-43, sequence (Q13148 whole entry): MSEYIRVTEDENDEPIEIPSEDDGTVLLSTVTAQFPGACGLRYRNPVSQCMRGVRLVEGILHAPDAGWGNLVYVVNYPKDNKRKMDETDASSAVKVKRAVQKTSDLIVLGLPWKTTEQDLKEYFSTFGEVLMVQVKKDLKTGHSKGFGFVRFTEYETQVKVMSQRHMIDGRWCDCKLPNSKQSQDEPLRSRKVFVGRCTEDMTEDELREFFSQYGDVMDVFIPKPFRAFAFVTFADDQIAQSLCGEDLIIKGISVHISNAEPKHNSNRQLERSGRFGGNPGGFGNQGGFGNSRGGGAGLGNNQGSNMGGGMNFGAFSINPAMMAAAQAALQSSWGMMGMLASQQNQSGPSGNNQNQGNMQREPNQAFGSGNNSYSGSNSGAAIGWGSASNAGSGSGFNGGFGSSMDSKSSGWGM

This assay has as its target TDP-43 (Homo sapiens, UniProt Q13148 1-414). Description: RNA Bind-n-Seq with designed 260-mer pool; 25 mM Tris-HCl, 150 mM KCl, 3 mM MgCl2, BSA (printed 500 mg/mL), 20 units/mL SUPERase IN; pH not stated; 500 nM RNA pool, 1 h, 4 C; TDP-43 5, 50, 500 nM; high values mean tight binding. The settings on record: protein: recombinant; tags: SBP (GST cleaved off with PreScission; pGEX-GST-SBP). In short, it runs like this: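 Duplicate measurements used two independent batches of recombinant SBP-tagged TDP-43, which was captured on streptavidin beads at 5, 50 or 500 nM. The beads were incubated with 500 nM of an in vitro-transcribed 260-nt 3′ UTR oligo pool for 1 h at 4 °C in 25 mM Tris-HCl, 150 mM KCl, 3 mM MgCl2, BSA and SUPERase IN. After washing, biotin elution, reverse transcription, PCR amplification and sequencing, binding was expressed as R: each oligo's normalized read abundance in the bound sample over its abundance in input.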
B1: the binding signal was 1.29 R (bound/input frequency ratio). B2: the binding signal was 2.03 R (bound/input frequency ratio). Regarding B3, the binding signal is 0.71 R (bound/input frequency ratio).

For B4, the binding signal was 1.4 R (bound/input frequency ratio). As for B5, the binding signal is 0.553 R (bound/input frequency ratio). Take B6: the binding signal is 0.69 R (bound/input frequency ratio). With B7 the figure was 0.821 R (bound/input frequency ratio). Regarding B8, the binding signal is 4.7 R (bound/input frequency ratio). Take B9: the binding signal was 6.08 R (bound/input frequency ratio).

Values taken from publication PMC12864922, “TDP-43 directly inhibits mRNA accumulation in neurites through modulation of mRNA stability”.
